# Laboratory results published in PubChem BioAssay (NCI).
# The panel holds about 83,000 compounds, 20% with a hit somewhere; the sample as a whole holds those more often.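 Interpretation: 100, growth as untreated; towards 0, rising growth inhibition; 0, no net growth; 0 to -100, cell death. Compounds scoring below 10 were considered active.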 Unmarked numbers belong to inactive results. Active and inactive are the calls of the source.
# How the values were obtained:
# Test in all cases: NCI-60 one-dose screen, 48 h (100 = growth as untreated, 0 = no growth, -100 = all killed)
# Conditions in all cases: 10 µM unless noted
# [1] = test system: SR leukemia
# [2] = test system: RPMI-8226 leukemia
# [3] = test system: OVCAR-8 ovarian
# [4] = test system: OVCAR-4 ovarian
# [5] = test system: SK-OV-3 ovarian
# [6] = test system: IGROV1 ovarian
# [7] = test system: OVCAR-3 ovarian
# [8] = test system: HS 578T breast
# [9] = test system: NCI/ADR-RES ovarian
# [10] = test system: OVCAR-5 ovarian
SMILES,growth [1],growth [2],growth [3],growth [4],growth [5],growth [6],growth [7],growth [8],growth [9],growth [10] [%]
C=CN(C(=O)N1CCN(c2cc3c(cc2F)c(=O)c(C(=O)O)cn3C2CC2)CC1)c1nc(-c2ccccc2)cs1,86.2%,93.4%,91.3%,93.1%,87.8%,105%,108%,97.8%,103%,–
O=C(Nc1cccnc1Nc1ccccc1)c1cn(Cc2cccc(Oc3ccccc3)c2)nn1,26.6%,57.2%,71.4%,86.9%,77.1%,78.1%,52.6%,40.8%,33.8%,–
CC(C)(C)c1ccc(S(=O)(=O)Oc2ccc(-c3sc4cc(OS(=O)(=O)c5ccc(C(C)(C)C)cc5)ccc4c3C(=O)c3ccc(OCCN4CCCCC4)cc3)cc2)cc1,104%,93.6%,115%,97.1%,–,101%,–,104%,97.9%,99.4
O=C1CCCCN1c1ccc(C2=NCCCN2)cc1,99.8%,57.4%,104%,91.3%,–,–,83.9%,73.2%,103%,95.9
Cc1nc2sc(C(=O)Nc3cccc(Cl)c3C)c(N)c2cc1C(=O)/C=C/c1ccccc1,14.2%,-37.2% (active),-12.5% (active),35.5%,28.8%,-11.8% (active),-76.6% (active),6.35% (active),-4.7% (active),–
COc1ccc2c(c1)CC[C@@H]1[C@@H]2CC[C@]2(C)C3C(=CC(COC(C)=O)C4C(=O)N(c5ccc(Cl)cc5)C(=O)C43)C[C@@H]12 (some centres undefined),35.4%,61.8%,107%,101%,125%,119%,110%,110%,102%,–
Clc1ccc(-c2cc(-c3ccccc3)nc(N3CCN(CCCNc4ccnc5cc(Cl)ccc45)CC3)n2)cc1,5.44% (active),4.72% (active),-47.5% (active),9.85% (active),106%,-62.4% (active),-47.9% (active),-17.9% (active),36%,–
Cc1nc([P+](c2ccccc2)(c2ccccc2)c2ccccc2)c(N2CCCCC2)o1,20.3%,-13.5% (active),20.3%,19.8%,20.6%,32.8%,19.5%,27.9%,107%,–
O=C(O)c1cn(C2CC2)c2cc(N3CCN(C(=O)N/N=C/c4cccc5ccccc45)CC3)c(F)cc2c1=O,88.5%,110%,95.3%,98.3%,–,94.5%,–,96.2%,105%,110
COc1ccc(C/C(C)=C(\c2ccc(Cl)cc2)c2ccc(OCCCN(C)C)cc2)cc1,-31.7% (active),-2.97% (active),86.2%,92.9%,99.1%,62.8%,79.4%,75.6%,88.7%,–
Nc1cc(-c2ccc(Cl)cc2)nn1-c1nnc(/C=C/c2ccco2)c(=O)[nH]1,38.1%,43.3%,24.8%,29.1%,–,35%,–,74.1%,5.73% (active),60.9
CCOC(=O)C#Cc1c(C(=O)OCC)nnn1[C@@H]1O[C@H](COC)[C@@H](OC)[C@H]1OC,8.26% (active),62.5%,104%,73.5%,92.6%,–,15.5%,97%,109%,–
COc1ccc(/C=N/NC(=O)Cn2c(-c3ccc(S(C)(=O)=O)cc3)nc3ccccc32)cc1,100%,105%,–,117%,117%,91.4%,103%,92.4%,104%,99.7
C[C@H](c1nc2ccc(C#N)cc2[nH]1)[C@H]1CC[C@H]2[C@@H]3CCC4=CC(=O)CC[C@]4(C)[C@H]3CC[C@]12C,34.6%,20.3%,–,46%,80%,66.9%,–,63.4%,67.5%,85.3
COc1cc(-c2ccc(-c3ccc(C(=N)N)cc3)s2)cc(OC)c1OC,5.38% (active),-22.6% (active),–,54%,77.9%,62.6%,46%,34.7%,95.4%,83
COC12C=C/C(=C(/C(=O)OCc3cncnc3)C(=O)CCCCCCCCC3(OC)C=C/C(=C(/C(=O)OCc4cncnc4)C(=O)CCCCCCCC1)O3)O2,-36% (active),-20.1% (active),–,-4.86% (active),36.9%,-59.5% (active),-57.8% (active),26.5%,8.14% (active),–
COC(=O)Cn1c2c(c3c(OC)cccc31)C(=O)c1ccccc1-2,84.8%,85.3%,–,101%,96.9%,110%,116%,97.2%,95.5%,81.1
Cn1c2ccccc2c2c3c(c4c5cc(Br)ccc5n(C)c4c21)C(=O)N(O)C3=O,18.6%,10.8%,–,53.7%,3.4% (active),21.5%,–,61.9%,6.86% (active),92.6
CCN(CC)C(=O)C1=C(C)NC(=O)NC1c1ccc2c(c1)OCO2 (centres undefined),105%,102%,–,111%,111%,99.6%,113%,96.7%,104%,105
CC(=O)O[C@H]1CC[C@]2(C)[C@H]3CC=C4[C@@H]5CC(C)(C)CC[C@]5(C(=O)N5CCN(CCC#N)CC5)CC[C@@]4(C)[C@]3(C)CC[C@H]2C1(C)C,13.7%,13.3%,–,-44.1% (active),60.6%,39.1%,-9.23% (active),61.2%,48.8%,70.6
CCOC(=O)c1cnn(CC(C)O)c1NC(=O)NCc1ccccc1C(F)(F)F (centres undefined),82.3%,116%,–,98.6%,101%,95.5%,108%,110%,100%,–
COc1ccc2[nH]cc(-c3nonc3-c3c[nH]c4ccc(Br)cc34)c2c1,35.4%,52.7%,–,50.1%,56.3%,65.3%,62.6%,55.1%,39.9%,47.7
O=C1/C(=C/c2c[nH]c(=O)[nH]c2=O)SC(=S)N1Cc1ccccc1,99.5%,101%,–,105%,103%,102%,108%,89%,106%,99
COc1cc2c3c(c4c5ccccc5[nH]c4c2c(OC)c1OC)C(=O)N(CCN1CCCCC1)C3=O,21.6%,-12% (active),–,15.7%,54.7%,-68.8% (active),-20.7% (active),52.2%,24.6%,52.4
CN1C(=O)/C(=C/c2ccc(C(=O)Nc3ncc(Cc4cccc(C(F)(F)F)c4)s3)cc2)SC1=S,52.6%,22.1%,–,34.4%,50.6%,56.7%,71.1%,63.9%,33.4%,–
N#C/C(=C\c1ccc(-c2cccc(Cl)c2)o1)C(=O)Nc1ncc(Cc2ccc(Cl)cc2)s1,29.9%,81.1%,–,-45.5% (active),78%,30.5%,11.3%,24.4%,54.6%,47.1
